From PubChem BioAssay (NCI)
About 79,000 compounds went through this panel and 15% of them were active in at least one assay; those are over-represented in the sample as a whole. A number with no mark means an inactive call. Calls of active or inactive are those of the source. No stated cut-off is given here; in the data, active means growth inhibition above about 70%; inactive means the rest.

Legend:
[1] = NCI Yeast Anticancer Drug Screen. Data for the rad50 strain (AID 155);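 further: 0% = growth of vehicle-only cultures of the same strain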; settings: S. cerevisiae rad50 strain growth inhibition; at 50.0 µM; hits give high values
How it was run: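 Vehicle-treated cultures provide the reference for the growth inhibition reported for compound-exposed, repair-deficient yeast.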

[2] = NCI Yeast Anticancer Drug Screen. Data for the mec2-1 strain (AID 157); settings: S. cerevisiae mec2-1 strain, at 50.0 µM, hits give high values
How it was run: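 Growth inhibition is read against vehicle-treated controls after compound exposure of the mec2-1 yeast strain, which is defective in DNA damage repair or cell cycle control.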

[3] = NCI Yeast Anticancer Drug Screen. Data for the sgs1 mgt1 strain (AID 161);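 further: 0% = growth of cultures given vehicle only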; settings: S. cerevisiae sgs1 mgt1 strain, at 50.0 µM, hits give high values
How it was run: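 Growth of a repair-deficient yeast mutant was monitored after compound treatment and expressed as inhibition relative to vehicle-treated cultures.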

[4] = NCI Yeast Anticancer Drug Screen. Data for the cln2 rad14 strain (AID 165);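 further: 0% = growth equal to vehicle treated cultures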; settings: S. cerevisiae cln2 rad14 strain, at 50.0 µM, hits give high values
How it was run: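 Growth inhibition, relative to vehicle-treated controls, is the read-out. The test organism is a yeast strain with defined genetic alterations, cln2 rad14.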

[5] = NCI Yeast Anticancer Drug Screen. Data for the bub3 strain (AID 167); settings: S. cerevisiae bub3 mutant strain, at 50.0 µM, hits give high values
How it was run: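 Mutant yeast screening strain plus compound; vehicle-treated cultures serve as the 0% inhibition reference.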

[6] = NCI Yeast Anticancer Drug Screen. Data for the mlh1 rad18 strain (AID 175); settings: S. cerevisiae mlh1 rad18 strain growth inhibition; at 50.0 µM; hits give high values
How it was run: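 Cells of a genetically altered yeast strain, deficient in DNA damage repair, were treated with compound. Their growth was then compared with that of vehicle-treated cultures to give inhibition.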

SMILES | growth inhibition [1] | growth inhibition [2] | growth inhibition [3] | growth inhibition [4] [%] | growth inhibition [5] | growth inhibition [6] [%]
CC(=O)Nc1ccc(S(=O)(=O)CO)cc1 | 19.4% | 16.9% | 19.6% | 6.55 | -0.3% | 16.8
CC(=O)Nc1ccccc1C | 11.9% | -7.1% | -0.55% | -5.65 | 5.2% | 3.05
CC(C)C1CC[C@H](C)C[C@@H]1OC(=O)C(C(=O)O[C@H]1C[C@@H](C)CCC1C(C)C)C(O)[C@@H]1OC(C)(C)O[C@H]1C1COC(C)(C)O1 (stereo partly drawn) | 73.8% (active) | 90.8% (active) | 91.9% (active) | 44.7 | 90.8% (active) | 56.9
O=c1c(-c2ccc3c(c2)OCO3)coc2cc(O)ccc12 | -2.9% | -0.85% | 18.9% | 13.7 | 11.6% | 23.1
BrC1c2ccccc2-c2nc3ccccc3nc21 (stereo not drawn) | 11.2% | 4.6% | 1.6% | 56.2 | 17.1% | 29.9
CCNC1=C(OC)C(=O)C(NCC)=C(OC)C1=O | -6.2% | 7.25% | 2.6% | -33.6 | 5.3% | -5.8
OCCC(CO)Cc1ccc2c(c1)OCO2 (stereo not drawn) | -26.7% | 2.75% | 9.3% | 10.4 | -14.2% | -36.3
CC(C)CC1CC(=O)NC1C(=O)O (stereo not drawn) | -14.2% | 0.35% | -13.2% | -26.1 | -0.85% | -28.9
CC(=O)C(c1ccccc1)N(CCO)Cc1ccccc1 (stereo not drawn) | 8.15% | -6% | -5.9% | 28.6 | 7.45% | 1.8
NC(=O)NC12CC3CC(CC(C3)C1)C2 | 13.3% | -5.8% | 13.1% | -0.75 | 4.9% | 2.75
CN(C)Cc1ccc(O)c(CN(C)C)n1 | -21.1% | -19.1% | -14.8% | -3.65 | -49.8% | -19.2
Clc1ccccc1C(N1CCCCC1)N1CCCCC1 | 27.9% | 13.2% | 19.4% | 13.5 | 28% | 28.1
O=C(NN1C(=O)C(Cl)C1c1ccccc1O)c1ccccc1O (stereo not drawn) | -5.85% | -26.5% | -15.6% | -15.1 | -16.6% | -29.4
COc1ccc(-c2oc3ccc(C)cc3c(=O)c2O)cc1 | 6.9% | -8% | -14.8% | 14.8 | -5.7% | -26.8
CCC1CC/C(=N\Nc2ccc([N+](=O)[O-])cc2[N+](=O)[O-])c2ccc3c(C)ccc(C)c3c21 (stereo not drawn) | -1% | 7.25% | -8.7% | -14.2 | -2.5% | 6.8
CC(C)Cc1c(N)nc(NCCCC(N)C(=O)O)[nH]c1=O (stereo not drawn) | 13.5% | -16.9% | -3.55% | 13.1 | 9.8% | 11.8
COC1=CC(=O)C(C(C)=O)=C(C2(C)C(=O)CCCC2=O)C1=O | -12.3% | 0.5% | -0.6% | 6.25 | 5.15% | 7.25
CCOP(=O)(OCC)/C(=C\n1ccc(=O)[nH]c1=S)C(=O)OC | -54.8% | -54% | -27.4% | -8.6 | -28% | -53.5
CC1CCc2nc(N)nc(CC3CC(=O)NC(=O)C3)c2C1 (stereo not drawn) | -2.75% | -5.65% | -8.7% | -45.5 | -12.8% | -3.2

SMILES | growth inhibition [1] | growth inhibition [2] | growth inhibition [3] | growth inhibition [4] [%] | growth inhibition [5] | growth inhibition [6] [%]
CCNC(=O)NS(=O)(=O)c1ccc(Sc2ccc(Cl)cc2)nc1 | -5.8% | -2.95% | -7.5% | -5.7 | -0.55% | -0.4
CC(=O)CC(=O)NCCNC(=O)CC(C)=O | -4.55% | -11.6% | 10.3% | 6.4 | -4.55% | 8.85
C=CCc1cc(OC)c2c(c1)C(O)CC(c1ccccc1)O2 (stereo not drawn) | 15.2% | -24.6% | -34.6% | -6.2 | 2.9% | 1.55
COc1cc(OC)c2cc(C(=O)c3cccc4ccccc34)c(=O)oc2c1 | 1.35% | -22.8% | 9.65% | 16.9 | 19.4% | 13.4
O=C(OCC1OC(OC(=O)c2ccccc2)C(F)C1OC(=O)c1ccccc1)c1ccccc1 (stereo not drawn) | -2.65% | -18.6% | 7.15% | -20.1 | -8.25% | 7.9
CCOC(=O)c1ccc(NC(=S)NCc2cccnc2)cc1 | 11.6% | -3.25% | 24.6% | 4.95 | 22.2% | -6.7
COC(=O)C1CCC(=O)N1C(c1ccc(OC)cc1)c1ccc2c(c1)OCO2 (stereo not drawn) | -0.1% | 20.9% | 11.1% | 11.7 | 31.5% | 34
O=C(O)Cc1cccc(C(=O)O)c1 | -1.55% | -8% | -7.3% | 8.4 | -0.45% | -3.35
NC(CC(=O)O)c1ccc(Cl)cc1 (stereo not drawn) | -22.5% | -23.3% | -14.4% | -8.3 | 0.3% | 7
O=C1C/C(=C\c2cccc([N+](=O)[O-])c2)C(=O)N1 | 9.7% | 11.3% | -5.4% | -11.3 | -2.8% | -3.2
O=NNc1ccc(Sc2ccc(NN=O)nc2)cc1 | 4.65% | -7.4% | 8.45% | 17 | -3.15% | 21.9
O=C1C=C(c2ccccc2)C(c2ccccc2)=C1 | 23.6% | 2.8% | -5.2% | 30.1 | -5.6% | 11.1
CC(C)CCCC(C)CCCC(C)CCCC(C)CC(=O)O (stereo not drawn) | -9.35% | -25.5% | -16.9% | 43 | -1.2% | -23.3
N=C(N)SCCCN | -1.7% | -14.7% | -3.6% | 2.95 | -36% | 29.1
Cn1nc(-c2ccccc2)c(N=[N+]=[N-])cc1=O | -18.1% | 14.6% | -41.3% | -11.9 | -10.9% | -34.6
C#CCN(C)C(C)=O | 25.3% | -3.3% | 5.1% | 10.8 | 6.45% | 13.6
OCC(O)C(O)C(O)C(O)C(O)[C@@H](O)c1nc2ccccc2[nH]1 (stereo partly drawn) | -9.2% | -5.4% | -12.3% | -16.9 | 50.1% | 6.6
Cn1nnnc1/C(=C/c1ccccc1)C(=O)O | 12.9% | -0.15% | 0.1% | -18.9 | 12.1% | 12.2
C1CCC(C(C2CCCCC2)C2CCCCC2)CC1 | -16.9% | -0.65% | -8.6% | 28 | -4.3% | -11.3
